Test [1] addresses Tyrosine-protein kinase CSK (Homo sapiens) (UniProt P41240). The settings on record: at 1 µM.
The target in test [2] is T1, Discoidin domain-containing receptor 2 (Homo sapiens) (UniProt Q16832).
T1 sequence (whole entry): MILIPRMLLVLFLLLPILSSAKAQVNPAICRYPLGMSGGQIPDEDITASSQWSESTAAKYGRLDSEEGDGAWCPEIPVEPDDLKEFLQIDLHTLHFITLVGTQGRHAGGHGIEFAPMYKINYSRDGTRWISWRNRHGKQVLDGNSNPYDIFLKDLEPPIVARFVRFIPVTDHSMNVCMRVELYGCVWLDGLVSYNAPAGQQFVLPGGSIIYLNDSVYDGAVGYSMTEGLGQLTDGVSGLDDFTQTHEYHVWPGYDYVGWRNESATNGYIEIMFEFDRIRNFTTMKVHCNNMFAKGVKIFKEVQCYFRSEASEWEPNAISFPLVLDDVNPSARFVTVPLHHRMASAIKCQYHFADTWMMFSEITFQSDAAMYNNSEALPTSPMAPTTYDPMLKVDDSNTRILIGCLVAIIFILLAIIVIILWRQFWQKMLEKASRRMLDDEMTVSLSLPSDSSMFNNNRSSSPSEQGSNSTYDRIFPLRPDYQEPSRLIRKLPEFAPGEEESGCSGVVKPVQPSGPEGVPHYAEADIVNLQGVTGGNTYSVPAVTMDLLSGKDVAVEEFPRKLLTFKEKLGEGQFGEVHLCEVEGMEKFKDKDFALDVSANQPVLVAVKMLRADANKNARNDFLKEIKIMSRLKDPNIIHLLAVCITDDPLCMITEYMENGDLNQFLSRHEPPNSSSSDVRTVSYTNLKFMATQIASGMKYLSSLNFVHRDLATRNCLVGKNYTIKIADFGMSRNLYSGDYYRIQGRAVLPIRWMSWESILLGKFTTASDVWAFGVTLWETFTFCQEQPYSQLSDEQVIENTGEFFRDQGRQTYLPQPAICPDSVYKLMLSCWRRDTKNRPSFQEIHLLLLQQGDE
The following applies: at 0.1 µM.

Test [3] concerns the target T1, Discoidin domain-containing receptor 2 (Homo sapiens). The following applies: at 1 µM.
Test [4] concerns the target Epidermal growth factor receptor (Homo sapiens) (UniProt P00533). The following applies: at 0.1 µM.
Test [5] has the same target. The settings on record: at 1 µM.
The subject of test [6] is Epidermal growth factor receptor (Homo sapiens), P00533 [L858R]. The following applies: at 0.1 µM.
The test system is the same in test [7]. The following applies: at 1 µM.
Test [8] has as its system Epidermal growth factor receptor (Homo sapiens), P00533 [L861Q]. The settings on record: at 0.1 µM.
Test [9] has the same test system. The following applies: at 1 µM.
Test [10] relates to Epidermal growth factor receptor (Homo sapiens), P00533 [T790M]. The settings on record: at 0.1 µM.
Test [11] shares this test system. The settings on record: at 1 µM.
In test [12] the test system is Epidermal growth factor receptor (Homo sapiens), P00533 [L858R,T790M]. The settings on record: at 0.1 µM.
Chain of Epidermal growth factor receptor (Homo sapiens), P00533 [L858R,T790M] (P00533 whole entry T790M/L858R, looked up): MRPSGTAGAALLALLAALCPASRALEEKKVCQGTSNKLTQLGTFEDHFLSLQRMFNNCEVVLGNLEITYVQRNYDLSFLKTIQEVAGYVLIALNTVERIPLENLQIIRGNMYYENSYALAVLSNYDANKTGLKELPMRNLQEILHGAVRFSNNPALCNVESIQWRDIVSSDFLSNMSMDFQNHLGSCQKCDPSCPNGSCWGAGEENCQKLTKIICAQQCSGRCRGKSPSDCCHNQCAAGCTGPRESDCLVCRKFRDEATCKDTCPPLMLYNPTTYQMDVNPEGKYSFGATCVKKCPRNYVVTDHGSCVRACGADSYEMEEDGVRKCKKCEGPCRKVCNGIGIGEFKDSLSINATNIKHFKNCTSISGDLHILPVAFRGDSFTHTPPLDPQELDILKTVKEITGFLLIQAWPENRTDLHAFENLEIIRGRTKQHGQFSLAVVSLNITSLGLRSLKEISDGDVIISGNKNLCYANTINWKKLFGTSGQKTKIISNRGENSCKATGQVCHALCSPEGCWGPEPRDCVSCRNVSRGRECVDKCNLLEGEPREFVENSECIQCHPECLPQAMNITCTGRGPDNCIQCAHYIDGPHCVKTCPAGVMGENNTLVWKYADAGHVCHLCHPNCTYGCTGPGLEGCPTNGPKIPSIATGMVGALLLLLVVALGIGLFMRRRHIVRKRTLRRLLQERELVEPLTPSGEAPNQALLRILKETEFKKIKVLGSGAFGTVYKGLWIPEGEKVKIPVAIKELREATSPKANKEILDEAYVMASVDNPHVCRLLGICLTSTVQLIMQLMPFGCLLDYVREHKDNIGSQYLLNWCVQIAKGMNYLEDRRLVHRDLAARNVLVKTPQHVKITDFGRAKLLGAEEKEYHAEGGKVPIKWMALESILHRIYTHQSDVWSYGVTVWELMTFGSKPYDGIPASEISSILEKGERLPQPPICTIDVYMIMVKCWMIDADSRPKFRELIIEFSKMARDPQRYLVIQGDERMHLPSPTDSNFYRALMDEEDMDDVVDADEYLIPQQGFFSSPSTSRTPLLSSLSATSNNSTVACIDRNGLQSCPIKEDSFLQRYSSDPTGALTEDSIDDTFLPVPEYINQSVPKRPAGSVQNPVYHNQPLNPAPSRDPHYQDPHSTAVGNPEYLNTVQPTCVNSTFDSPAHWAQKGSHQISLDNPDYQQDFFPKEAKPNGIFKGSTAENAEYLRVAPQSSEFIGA
For test [13] the test system is unchanged. The settings on record: at 1 µM.
The target in test [14] is Ephrin type-A receptor 2 (Homo sapiens) (UniProt P29317). The following applies: at 0.1 µM.
For test [15] the target is unchanged. The following applies: at 1 µM.
The target in test [16] is T2, Ephrin type-A receptor 3 (Homo sapiens) (UniProt P29320).
T2 sequence (whole entry): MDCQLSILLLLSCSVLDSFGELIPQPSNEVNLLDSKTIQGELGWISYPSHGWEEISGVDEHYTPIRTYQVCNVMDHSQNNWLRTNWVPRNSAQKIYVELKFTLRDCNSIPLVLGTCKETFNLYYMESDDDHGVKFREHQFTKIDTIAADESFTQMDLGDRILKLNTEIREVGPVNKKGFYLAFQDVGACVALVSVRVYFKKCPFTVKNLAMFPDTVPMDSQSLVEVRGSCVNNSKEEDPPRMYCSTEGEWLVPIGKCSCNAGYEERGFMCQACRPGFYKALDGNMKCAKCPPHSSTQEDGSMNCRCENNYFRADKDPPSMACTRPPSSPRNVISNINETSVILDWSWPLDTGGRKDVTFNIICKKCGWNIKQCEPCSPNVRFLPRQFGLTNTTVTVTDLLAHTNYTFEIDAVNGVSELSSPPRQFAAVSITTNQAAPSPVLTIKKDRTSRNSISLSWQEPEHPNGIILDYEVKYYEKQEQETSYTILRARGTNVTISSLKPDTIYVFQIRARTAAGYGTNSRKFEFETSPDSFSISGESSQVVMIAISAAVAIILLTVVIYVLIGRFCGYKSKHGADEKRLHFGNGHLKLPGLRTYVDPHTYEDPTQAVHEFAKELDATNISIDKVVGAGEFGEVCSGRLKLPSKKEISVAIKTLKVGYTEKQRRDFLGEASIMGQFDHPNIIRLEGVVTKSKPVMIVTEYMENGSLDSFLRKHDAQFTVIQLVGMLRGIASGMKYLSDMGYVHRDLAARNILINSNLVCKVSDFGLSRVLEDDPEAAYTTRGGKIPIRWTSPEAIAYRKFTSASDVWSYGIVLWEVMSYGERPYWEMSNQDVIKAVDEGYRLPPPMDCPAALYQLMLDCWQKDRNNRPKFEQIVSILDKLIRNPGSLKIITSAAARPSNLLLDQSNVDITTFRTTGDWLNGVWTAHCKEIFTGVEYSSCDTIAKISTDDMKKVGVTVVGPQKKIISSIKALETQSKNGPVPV
The following applies: at 0.1 µM.

Test [17] concerns the target T2, Ephrin type-A receptor 3 (Homo sapiens). The settings on record: at 1 µM.
In test [18] the target is Ephrin type-A receptor 4 (Homo sapiens) (UniProt P54764). The following applies: at 0.1 µM.
Chain of Ephrin type-A receptor 4 (Homo sapiens) (P54764 whole entry): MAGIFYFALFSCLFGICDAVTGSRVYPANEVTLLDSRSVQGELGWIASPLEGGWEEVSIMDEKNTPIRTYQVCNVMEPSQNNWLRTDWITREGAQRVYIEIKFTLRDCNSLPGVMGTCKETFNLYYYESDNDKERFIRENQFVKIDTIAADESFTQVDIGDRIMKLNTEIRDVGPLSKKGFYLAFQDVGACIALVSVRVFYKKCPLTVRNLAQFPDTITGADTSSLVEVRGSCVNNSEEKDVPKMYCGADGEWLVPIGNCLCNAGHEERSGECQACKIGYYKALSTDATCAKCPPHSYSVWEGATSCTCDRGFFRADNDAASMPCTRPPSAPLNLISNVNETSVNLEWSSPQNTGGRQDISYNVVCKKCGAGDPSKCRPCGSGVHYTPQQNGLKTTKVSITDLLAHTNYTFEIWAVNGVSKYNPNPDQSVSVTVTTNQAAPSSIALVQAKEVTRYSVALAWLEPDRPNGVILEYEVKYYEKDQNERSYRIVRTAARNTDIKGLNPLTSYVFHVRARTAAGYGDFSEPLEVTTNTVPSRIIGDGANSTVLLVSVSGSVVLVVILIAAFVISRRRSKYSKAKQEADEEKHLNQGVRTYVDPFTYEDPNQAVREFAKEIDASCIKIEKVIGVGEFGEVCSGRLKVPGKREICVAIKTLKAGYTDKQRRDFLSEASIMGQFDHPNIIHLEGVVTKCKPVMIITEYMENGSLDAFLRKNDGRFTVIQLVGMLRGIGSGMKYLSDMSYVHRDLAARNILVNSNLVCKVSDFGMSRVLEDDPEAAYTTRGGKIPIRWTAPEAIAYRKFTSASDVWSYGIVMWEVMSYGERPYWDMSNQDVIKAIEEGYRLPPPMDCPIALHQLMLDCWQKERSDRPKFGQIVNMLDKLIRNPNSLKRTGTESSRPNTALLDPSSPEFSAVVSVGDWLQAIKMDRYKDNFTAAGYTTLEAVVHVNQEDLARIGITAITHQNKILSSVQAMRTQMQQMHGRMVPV
For test [19] the target is unchanged. The following applies: at 1 µM.
For test [20], the target named is T3, Ephrin type-B receptor 2 (Homo sapiens) (UniProt P29323).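 Note: reported as mean inhibition of EPHB2, from the GSK PKIS dataset.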
T3 sequence (whole entry): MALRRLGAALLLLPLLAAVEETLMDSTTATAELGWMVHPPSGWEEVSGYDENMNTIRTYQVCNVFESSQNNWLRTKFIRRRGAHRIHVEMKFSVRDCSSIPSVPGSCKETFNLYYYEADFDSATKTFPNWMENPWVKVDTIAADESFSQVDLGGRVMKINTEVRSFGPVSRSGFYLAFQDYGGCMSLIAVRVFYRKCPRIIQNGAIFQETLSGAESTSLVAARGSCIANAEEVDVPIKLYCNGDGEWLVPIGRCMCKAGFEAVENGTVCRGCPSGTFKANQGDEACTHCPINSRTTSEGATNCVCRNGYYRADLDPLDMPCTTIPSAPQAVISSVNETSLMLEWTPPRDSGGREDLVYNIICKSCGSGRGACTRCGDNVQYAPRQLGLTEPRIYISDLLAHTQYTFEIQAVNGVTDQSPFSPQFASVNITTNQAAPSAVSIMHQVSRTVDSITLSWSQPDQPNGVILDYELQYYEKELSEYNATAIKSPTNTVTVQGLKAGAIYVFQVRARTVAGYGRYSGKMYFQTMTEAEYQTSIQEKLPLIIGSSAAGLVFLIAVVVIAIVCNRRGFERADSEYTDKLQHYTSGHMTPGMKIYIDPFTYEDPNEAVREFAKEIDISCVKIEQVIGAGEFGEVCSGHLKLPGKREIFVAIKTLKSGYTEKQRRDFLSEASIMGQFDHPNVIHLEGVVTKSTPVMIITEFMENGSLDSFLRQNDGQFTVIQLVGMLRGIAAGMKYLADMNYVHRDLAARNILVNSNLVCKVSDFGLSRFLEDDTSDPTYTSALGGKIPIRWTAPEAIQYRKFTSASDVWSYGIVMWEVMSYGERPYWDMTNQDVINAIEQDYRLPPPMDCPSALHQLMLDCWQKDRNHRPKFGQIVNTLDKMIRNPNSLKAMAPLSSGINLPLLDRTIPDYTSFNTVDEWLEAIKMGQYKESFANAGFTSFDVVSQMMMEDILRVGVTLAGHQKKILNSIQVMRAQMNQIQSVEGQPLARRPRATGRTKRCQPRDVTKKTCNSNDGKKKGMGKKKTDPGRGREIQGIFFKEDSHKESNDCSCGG
The following applies: at 0.1 µM.

Drawing on ChEMBL document CHEMBL1961873, “Compounds: GSK PKIS; Assays: Nanosyn kinase panel” (2012), this text covers inhibition for five compounds.

Chain of Epidermal growth factor receptor (Homo sapiens) (P00533 whole entry): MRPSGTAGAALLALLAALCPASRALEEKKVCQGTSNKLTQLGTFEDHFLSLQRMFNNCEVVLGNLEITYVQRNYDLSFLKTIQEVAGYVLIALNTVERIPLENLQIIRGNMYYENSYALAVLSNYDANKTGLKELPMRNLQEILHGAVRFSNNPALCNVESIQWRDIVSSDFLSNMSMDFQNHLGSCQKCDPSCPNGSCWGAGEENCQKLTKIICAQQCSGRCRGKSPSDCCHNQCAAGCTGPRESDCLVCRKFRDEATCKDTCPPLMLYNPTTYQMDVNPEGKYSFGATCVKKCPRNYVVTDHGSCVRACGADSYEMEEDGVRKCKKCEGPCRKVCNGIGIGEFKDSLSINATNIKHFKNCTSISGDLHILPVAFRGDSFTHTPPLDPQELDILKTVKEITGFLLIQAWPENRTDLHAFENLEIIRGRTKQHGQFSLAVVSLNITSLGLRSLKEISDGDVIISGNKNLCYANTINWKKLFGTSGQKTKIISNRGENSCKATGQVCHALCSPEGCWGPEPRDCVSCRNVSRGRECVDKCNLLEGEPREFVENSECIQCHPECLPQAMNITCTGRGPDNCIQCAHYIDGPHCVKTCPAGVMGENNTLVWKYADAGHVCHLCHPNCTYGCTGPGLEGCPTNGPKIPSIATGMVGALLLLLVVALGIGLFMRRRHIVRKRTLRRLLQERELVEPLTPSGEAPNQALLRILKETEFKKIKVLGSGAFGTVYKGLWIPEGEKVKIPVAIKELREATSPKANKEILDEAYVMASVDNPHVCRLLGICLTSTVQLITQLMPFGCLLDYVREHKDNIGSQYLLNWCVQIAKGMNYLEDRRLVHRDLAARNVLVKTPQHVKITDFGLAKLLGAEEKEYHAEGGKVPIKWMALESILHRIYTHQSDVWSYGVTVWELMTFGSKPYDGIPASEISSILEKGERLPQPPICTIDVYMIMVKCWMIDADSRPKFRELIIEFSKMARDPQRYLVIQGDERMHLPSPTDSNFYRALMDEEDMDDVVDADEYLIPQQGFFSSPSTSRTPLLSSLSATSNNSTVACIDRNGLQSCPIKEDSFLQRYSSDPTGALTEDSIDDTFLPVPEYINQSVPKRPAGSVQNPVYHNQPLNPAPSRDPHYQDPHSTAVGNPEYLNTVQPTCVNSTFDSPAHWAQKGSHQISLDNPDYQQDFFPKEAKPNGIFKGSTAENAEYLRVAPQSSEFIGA
Chain of Epidermal growth factor receptor (Homo sapiens), P00533 [L861Q] (P00533 whole entry L861Q): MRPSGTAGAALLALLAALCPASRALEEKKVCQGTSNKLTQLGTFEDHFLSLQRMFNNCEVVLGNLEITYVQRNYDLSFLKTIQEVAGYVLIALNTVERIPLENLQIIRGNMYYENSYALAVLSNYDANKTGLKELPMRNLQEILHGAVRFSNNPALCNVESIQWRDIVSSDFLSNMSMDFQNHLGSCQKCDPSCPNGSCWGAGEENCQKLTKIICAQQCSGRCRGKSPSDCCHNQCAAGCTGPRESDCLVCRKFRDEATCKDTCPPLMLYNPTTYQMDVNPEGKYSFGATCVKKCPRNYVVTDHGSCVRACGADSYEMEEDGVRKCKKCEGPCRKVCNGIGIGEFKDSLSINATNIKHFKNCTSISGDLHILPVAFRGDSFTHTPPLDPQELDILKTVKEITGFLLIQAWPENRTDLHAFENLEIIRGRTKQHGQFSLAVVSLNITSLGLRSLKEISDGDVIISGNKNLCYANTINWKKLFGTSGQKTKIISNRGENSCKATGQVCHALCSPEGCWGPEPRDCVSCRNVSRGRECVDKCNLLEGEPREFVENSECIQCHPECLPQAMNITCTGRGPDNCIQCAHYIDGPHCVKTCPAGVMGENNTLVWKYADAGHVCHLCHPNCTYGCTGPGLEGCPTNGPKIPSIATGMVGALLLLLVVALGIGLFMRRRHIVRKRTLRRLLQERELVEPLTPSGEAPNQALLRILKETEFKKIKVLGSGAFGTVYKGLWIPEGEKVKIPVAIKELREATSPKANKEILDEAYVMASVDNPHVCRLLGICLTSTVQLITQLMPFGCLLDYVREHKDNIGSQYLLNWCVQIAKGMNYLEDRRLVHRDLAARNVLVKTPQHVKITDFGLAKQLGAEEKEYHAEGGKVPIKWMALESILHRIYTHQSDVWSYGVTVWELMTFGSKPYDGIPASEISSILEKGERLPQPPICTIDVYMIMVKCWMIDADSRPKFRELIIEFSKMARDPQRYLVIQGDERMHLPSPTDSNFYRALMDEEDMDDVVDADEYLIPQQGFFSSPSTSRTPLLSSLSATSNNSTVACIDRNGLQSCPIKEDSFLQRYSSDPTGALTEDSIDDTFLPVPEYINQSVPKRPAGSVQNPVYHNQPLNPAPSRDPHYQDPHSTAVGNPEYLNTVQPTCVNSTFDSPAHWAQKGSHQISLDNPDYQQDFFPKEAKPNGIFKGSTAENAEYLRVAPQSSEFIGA
Chain of Tyrosine-protein kinase CSK (Homo sapiens) (P41240 2-450 limits assumed): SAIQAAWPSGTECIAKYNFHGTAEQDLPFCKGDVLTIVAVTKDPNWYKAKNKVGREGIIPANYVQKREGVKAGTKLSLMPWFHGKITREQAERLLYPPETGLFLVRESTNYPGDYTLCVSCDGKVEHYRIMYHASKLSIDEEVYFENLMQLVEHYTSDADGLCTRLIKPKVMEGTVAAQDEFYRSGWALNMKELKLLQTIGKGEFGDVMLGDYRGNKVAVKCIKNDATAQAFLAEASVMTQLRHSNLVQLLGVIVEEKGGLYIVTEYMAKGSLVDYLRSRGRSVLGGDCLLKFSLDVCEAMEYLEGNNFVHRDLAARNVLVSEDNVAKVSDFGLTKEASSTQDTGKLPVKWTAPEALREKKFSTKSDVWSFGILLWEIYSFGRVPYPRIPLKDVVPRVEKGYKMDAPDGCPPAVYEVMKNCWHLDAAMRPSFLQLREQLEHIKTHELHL

As to `COc1ccc(C2=C(N3CCc4ccccc43)C(=O)NC2=O)cc1`, the inhibition in test [1] was 9.3%; in test [2] it was 1.75%; in test [3], 1.87%; in test [4], 1.18%; in [5], 3.59%; in [6], 7.35%. The inhibition came out at 7.13% in test [7]; 4.49% in test [8]; 6.05% in [9]; 3.62% in [10]; 2.96% in test [11]; 1.12% in test [12]. In addition, the inhibition in test [13] was 2.08%; in test [14], 2.52%; in test [15] it was 0.56%; in test [16] it was 7.52%; in [17] it was 5.91%; in [18], 10.6%. In addition, the inhibition in [19] came to 12.4%; in test [20], 11%.

For `CCS(=O)(=O)c1ccc(OC)c(Nc2ncc(-c3cccc(-c4ccccc4F)c3)o2)c1`, the inhibition in test [1] was 4.82%; in test [2], 4.99%; in [3], 30.8%; in test [4], 4.07%; in test [5], 23.3%; in test [6], 14.1%. For the same compound, the inhibition in [7] is 62.1%; in test [8] it was 4.78%; in [9] it was 24.4%; in [10], -1.94%; in [11] it was 0.84%; in test [12], 3.32%. For the same compound, the inhibition is 5.25% in test [13]; -1.44% in test [14]; -0.56% in test [15]; -1.38% in test [16]; 4.18% in [17]; 2.37% in test [18]. The inhibition in test [19] is 2.94%; in test [20], 5.91%.

For the compound `CCc1nccc2c1nc(-c1nonc1N)n2CC`, the inhibition in test [1] was -3.01%; in test [2] it was 1.17%; in test [3], 2.38%; in [4], 6.7%; in [5], 7.54%; in [6], 0.22%. Further, the inhibition is -2.09% in test [7]; -1.13% in [8]; -0.05% in [9]; -1.16% in test [10]; -1.27% in test [11]; -0.81% in test [12]. Also, the inhibition in [13] was 1.48%; in test [14] it was 0.61%; in test [15], 0.69%; in test [16] it was -0.26%; in test [17], 1.46%; in test [18], 0.87%. For the same compound, the values for the inhibition in test [19] and in test [20] were -5.92% and -5.8%, respectively.

Take `Fc1ccc(-c2c(-c3ccncc3)nc3n2CCS3)cc1`: the inhibition in test [1] is 5.05%; in test [2], 0.56%; in test [3], -0.39%; in test [4], -4.84%; in test [5], -0.06%; in test [6], 3.61%. Also, the inhibition came to 22.2% in test [7]; 1.81% in test [8]; 1.46% in [9]; 1.14% in test [10]; 1.49% in test [11]; 2.41% in test [12]. The inhibition in test [13] was 2.54%; in test [14] it was -5.85%; in [15] it was -4.53%; in test [16] it was -0.6%; in test [17], 0.35%; in test [18], 6.26%. For the same compound, the inhibition in [19] was 8.11%; in test [20], 1.66%.

In the case of `CNC(=O)c1cncc(/C=C/c2c(C)cccc2C)c1`, the inhibition in test [1] is 24.6%; in test [2] it was 7.93%; in test [3] it was 36.8%; in test [4], -2.83%; in [5] it was 5.96%; in test [6] it was 7.48%. For the same compound, the inhibition in [7] is 41.4%; in [8] it was 1.86%; in test [9], 8.46%; in test [10], -0.41%; in test [11], 0.11%; in test [12] it was 0.33%. The inhibition is 1.36% in test [13]; 8.07% in test [14]; 44.4% in [15]; 2.95% in test [16]; 16.1% in test [17]; 25.5% in test [18]. Also, the results for the inhibition in test [19] and in test [20] were 80.9% and 23.2%, respectively.

The term inhibition denotes the change of the read-out against control, counted positive when it falls.
